Results taken from PubChem BioAssay (Tox21).
Inconclusive results are not listed. Active and inactive are the calls of the source. Unless noted, the call rests on the fitted dose curve; in most records, active means well fitted curve in the direction sought with a large enough effect in the repeat runs; inconclusive means weak or mixed curves; inactive means no such curve, though single readings can be large; an effect the other way counts as inactive or inconclusive.

Assays:
[1] = qHTS assay to identify aromatase inhibitors - cell viability counter screen (AID 743084);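 further: cells stimulated with testosterone during compound exposure; nearly all actives have a fitted effect of over 55% in size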
[2] = molecular target: Aryl hydrocarbon receptor (Homo sapiens) (UniProt P35869); assay: qHTS assay to identify small molecule that activate the aryl hydrocarbon receptor (AhR) signaling pathway (AID 743085);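 further: HG2L7.5c1 human HepG2 liver cells with stably integrated DRE-driven firefly reporter; series mostly up to about 70 µM; nearly all actives have a fitted effect of over 15% in size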
In short: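 Luminescence (ONE-Glo) from a dioxin-responsive-element luciferase reporter in HG2L7.5c1 HepG2 cells after 24 hr compound exposure at 37C; viability measured by CellTiter-Fluor fluorescence beforehand.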

[3] = qHTS assay to identify small molecule that activate the aryl hydrocarbon receptor (AhR) signaling pathway - cell viability counter screen (AID 743086);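 further: HepG2 liver cells carrying the AhR DRE luciferase reporter; series mostly up to about 70 µM; nearly all actives have a fitted effect of over 45% in size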
In short: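 HepG2-AhR-luc (HG2L7.5c1) cells, 4000/well, were preincubated 5 h at 37C, exposed to compound in qHTS format for 24 hr at 37C, then given CellTiter-Fluor for 30 min; viability was read as fluorescence in the reporter wells.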

[4] = molecular target: Peroxisome proliferator-activated receptor gamma (Homo sapiens) (UniProt P37231); assay: qHTS assay to identify small molecule agonists of the peroxisome proliferator-activated receptor gamma (PPARg) signaling pathway (AID 743094; active means well fitted activation curve with a large enough effect in the signal ratio in the repeat runs, not every such curve was filed as active; the % refers to the signal ratio)
In short: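 Beta-lactamase FRET fluorescence was the read-out after a 1 h room-temperature substrate step, following 17 h compound treatment at 37C of HEK293H cells expressing a UAS-driven bla reporter responsive to PPARg.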

[5] = molecular target: Peroxisome proliferator-activated receptor gamma (Homo sapiens) (UniProt P37231); assay: qHTS assay to identify small molecule antagonists of the peroxisome proliferator-activated receptor gamma (PPARg) signaling pathway (AID 743191; calls by dose curve; further: series mostly up to about 63 µM; nearly all actives have a fitted effect of over 30% in size)
In short: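 GeneBLAzer PPARg UAS-bla HEK293H cells carrying a UAS-driven beta-lactamase reporter were plated at 3000 cells/well, preincubated 5 h at 37C, then given compound for 17 h at 37C; LiveBLAzer B/G FRET substrate was read after 1 h at room temperature.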

[6] = qHTS assay to identify small molecule antagonists of the peroxisome proliferator-activated receptor gamma (PPARg) signaling pathway - cell viability counter screen (AID 743194); further: nearly all actives have a fitted effect of over 55% in size
In short: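 PPARg-UAS-bla HEK293H cells were plated, rested 5 h at 37 C, then treated with compounds plus rosiglitazone (50 nM final) for 17 h at 37 C; viability was then read by CellTiter-Glo luminescence after 30 min at room temperature.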

[7] = qHTS assay for small molecule agonists of the antioxidant response element (ARE) signaling pathway (AID 743202; active means well fitted activation curve with a large enough effect in the signal ratio in the repeat runs, not every such curve was filed as active; the % refers to the signal ratio)
In short: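 Read-out: LiveBLAzer B/G FRET substrate fluorescence after 2 h at room temperature, following 16 h compound treatment at 37 C of HepG2 cells carrying an ARE-driven beta-lactamase reporter.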

[8] = qHTS assay for small molecule agonists of the antioxidant response element (ARE) signaling pathway - cell viability counter screen (AID 743203; calls by dose curve; further: nearly all actives have a fitted effect of over 55% in size)
In short: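 HepG2 cells carrying ARE-driven beta-lactamase; 2,000 cells/well; 5 hrs plating; compound pinned from DMSO; 16 hrs 37C/5% CO2; CellTiter-Glo added; 30 min RT; luminescence.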

[9] = qHTS assay for small molecule activators of the heat shock response signaling pathway - cell viability counter screen (AID 743209); further: nearly all actives have a fitted effect of over 50% in size
In short: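 Luminescence from CellTiter-Glo, added after the beta-lactamase FRET read, gave the viability signal. Cells were HSE-bla HeLa treated with DMSO-dissolved compounds for 5 h at 37 C following overnight plating.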

[10] = qHTS assay for small molecule activators of the heat shock response signaling pathway (AID 743210; active means well fitted activation curve with a large enough effect in the signal ratio in the repeat runs, with a control signal flat, not every such curve was filed as active; the % refers to the signal ratio; further: series mostly up to about 63 µM)
In short: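 HSE-bla HeLa cells (beta-lactamase reporter under heat shock response elements) were exposed to compounds for 5 h at 37 C, then loaded with LiveBLAzer B/G FRET substrate for 2.5 h at room temperature before fluorescence reading.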

[11] = qHTS assay to identify small molecule agonists of the peroxisome proliferator-activated receptor delta (PPARd) signaling pathway - cell viability counter screen (AID 743211); further: nearly all actives have a fitted effect of over 55% in size
In short: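 Viability was measured as CellTiter-Glo luminescence (30 min, room temperature) in the same wells as the beta-lactamase readout. GeneBLAzer PPARd UAS-bla HEK293H cells received compound after 5 h plating and were incubated 17 h at 37 C.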

[12] = molecular target: Peroxisome proliferator-activated receptor delta (Homo sapiens) (UniProt Q03181); assay: qHTS assay to identify small molecule agonists of the peroxisome proliferator-activated receptor delta (PPARd) signaling pathway (AID 743212; calls by dose curve)
In short: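 GeneBLAzer PPARd UAS-bla HEK293H cells (beta-lactamase reporter under UAS control), plated and rested 5 h at 37 C, then exposed to compounds in DMSO at 37 C; LiveBLAzer B/G FRET substrate added, 2 h room temperature, fluorescence read.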

[13] = qHTS assay to identify small molecule antagonists of the peroxisome proliferator-activated receptor delta (PPARd) signaling pathway - cell viability counter screen (AID 743213); further: nearly all actives have a fitted effect of over 50% in size
In short: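 Same-well viability: cells pre-incubated 5 h, dosed with compound plus 300 nM L165041, kept 17 h at 37 C, FRET substrate 2 h RT, then CellTiter-Glo 30 min RT and luminescence.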

[14] = molecular target: Peroxisome proliferator-activated receptor delta (Homo sapiens) (UniProt Q03181); assay: qHTS assay to identify small molecule antagonists of the peroxisome proliferator-activated receptor delta (PPARd) signaling pathway (AID 743215; active means well fitted inhibition curve with a large enough effect in the signal ratio in the repeat runs, not every such curve was filed as active; the % refers to the signal ratio;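 further: cells stimulated with agonist L165041 at 300 nM final during compound exposure; series mostly up to about 62 µM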)
In short: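 Read-out is beta-lactamase FRET fluorescence, measured 2 h after substrate addition at room temperature. Beforehand, UAS-bla HEK293H cells carrying the PPARd reporter were exposed to compounds with L165041 at 300 nM final for 17 h at 37 C.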

[15] = molecular target: Bile acid receptor (Homo sapiens) (UniProt Q96RI1); assay: qHTS assay to identify small molecule antagonists of the farnesoid-X-receptor (FXR) signaling pathway (AID 743217; active means well fitted inhibition curve with a large enough effect in the signal ratio in the repeat runs, not every such curve was filed as active; the % refers to the signal ratio)
In short: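 HEK 293T FXR-UAS-bla, 5000 cells/well; compound + CDCA 50 uM final; 16 h, 37 °C; B/G FRET substrate 2 h RT; fluorescence.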

[16] = qHTS assay to identify small molecule agonists of the farnesoid-X-receptor (FXR) signaling pathway - cell viability counter screen (AID 743218); further: nearly all actives have a fitted effect of over 45% in size
In short: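 HEK 293T FXR-bla cells; 5 h pre-incubation, 16 h compound exposure at 37 C; LiveBLAzer substrate 2 h RT, then CellTiter-Glo 30 min RT, luminescence.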

[17] = molecular target: Bile acid receptor (Homo sapiens) (UniProt Q96RI1); assay: qHTS assay to identify small molecule agonists of the farnesoid-X-receptor (FXR) signaling pathway (AID 743220; active means well fitted activation curve with a large enough effect in the signal ratio in the repeat runs, not every such curve was filed as active; the % refers to the signal ratio)
In short: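 Beta-lactamase reporter under UAS control in GeneBLAzer FXR HEK 293T cells (5000/well) measured with LiveBLAzer FRET substrate after 2 h at room temperature. Compound exposure lasted 16 h at 37C.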

[18] = qHTS assay to identify small molecule antagonists of the farnesoid-X-receptor (FXR) signaling pathway - cell viability counter screen (AID 743221; active means well fitted cell-killing curve with a large enough effect in the repeat runs, not every such curve was filed as active; further: nearly all actives have a fitted effect of over 50% in size)
In short: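 Cytotoxicity counter screen run in the FXR-bla reporter wells: HEK 293T cells exposed to compound with 50 uM (final) chenodeoxycholic acid for 16 h, 37 C, then viability measured by CellTiter-Glo luminescence after 30 min, room temperature.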

[19] = molecular target: Vitamin D3 receptor (Homo sapiens) (UniProt P11473); assay: qHTS assay to identify small molecule agonists of the vitamin D receptor (VDR) signaling pathway (AID 743222; calls by dose curve)
In short: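 VDR-bla cells, 2,000/well; 4 h preincubation 37C; cpd (DMSO) 16 h; LiveBLAzer B/G substrate 2 h RT; fluorescence intensity read.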

[20] = molecular target: Vitamin D3 receptor (Homo sapiens) (UniProt P11473); assay: qHTS assay to identify small molecule antagonists of the vitamin D receptor (VDR) signaling pathway (AID 743223; active means well fitted inhibition curve with a large enough effect in the signal ratio in the repeat runs, not every such curve was filed as active; the % refers to the signal ratio)
In short: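 Antagonist mode: compound added to VDR-bla cells alongside agonist 1alpha,25-dihydroxyvitamin D3 (3 nM final), incubation 16 h at 37C. Read-out is LiveBLAzer FRET fluorescence, 2 h at room temperature.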

Measured: Potency

Aryl hydrocarbon receptor (Homo sapiens), sequence (P35869 whole entry, looked up): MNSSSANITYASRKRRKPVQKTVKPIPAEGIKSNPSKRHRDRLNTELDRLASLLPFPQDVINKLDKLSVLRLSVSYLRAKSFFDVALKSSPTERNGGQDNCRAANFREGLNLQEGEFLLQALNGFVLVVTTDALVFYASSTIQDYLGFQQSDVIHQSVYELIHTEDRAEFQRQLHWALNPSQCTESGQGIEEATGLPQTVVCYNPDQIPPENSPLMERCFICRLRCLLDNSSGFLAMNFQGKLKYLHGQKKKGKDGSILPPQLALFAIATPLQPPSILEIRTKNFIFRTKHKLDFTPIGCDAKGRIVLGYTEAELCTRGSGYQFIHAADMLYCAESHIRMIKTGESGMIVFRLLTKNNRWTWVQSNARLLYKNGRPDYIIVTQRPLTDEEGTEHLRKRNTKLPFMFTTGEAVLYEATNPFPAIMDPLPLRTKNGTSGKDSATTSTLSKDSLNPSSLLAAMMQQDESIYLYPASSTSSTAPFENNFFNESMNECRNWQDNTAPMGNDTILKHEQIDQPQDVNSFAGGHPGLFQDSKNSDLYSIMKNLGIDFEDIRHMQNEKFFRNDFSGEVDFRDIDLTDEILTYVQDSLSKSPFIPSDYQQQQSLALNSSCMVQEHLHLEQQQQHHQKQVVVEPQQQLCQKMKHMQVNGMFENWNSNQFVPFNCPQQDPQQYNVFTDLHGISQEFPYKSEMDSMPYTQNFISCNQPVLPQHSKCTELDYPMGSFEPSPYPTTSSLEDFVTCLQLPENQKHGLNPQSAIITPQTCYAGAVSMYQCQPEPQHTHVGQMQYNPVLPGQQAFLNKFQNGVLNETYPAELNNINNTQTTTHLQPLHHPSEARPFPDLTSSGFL
Vitamin D3 receptor (Homo sapiens), sequence (P11473 whole entry, looked up): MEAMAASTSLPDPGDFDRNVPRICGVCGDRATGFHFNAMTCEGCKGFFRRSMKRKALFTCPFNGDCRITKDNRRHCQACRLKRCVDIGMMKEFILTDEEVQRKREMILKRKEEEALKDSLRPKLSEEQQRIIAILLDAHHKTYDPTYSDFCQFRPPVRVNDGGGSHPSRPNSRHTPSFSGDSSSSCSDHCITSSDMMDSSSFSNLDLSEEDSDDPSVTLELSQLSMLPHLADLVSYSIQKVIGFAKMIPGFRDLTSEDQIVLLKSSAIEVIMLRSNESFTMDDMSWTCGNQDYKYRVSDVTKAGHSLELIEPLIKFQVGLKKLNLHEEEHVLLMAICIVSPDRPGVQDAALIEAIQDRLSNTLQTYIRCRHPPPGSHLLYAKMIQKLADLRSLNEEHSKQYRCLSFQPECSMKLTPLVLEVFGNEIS
Bile acid receptor (Homo sapiens), sequence (Q96RI1 whole entry, looked up): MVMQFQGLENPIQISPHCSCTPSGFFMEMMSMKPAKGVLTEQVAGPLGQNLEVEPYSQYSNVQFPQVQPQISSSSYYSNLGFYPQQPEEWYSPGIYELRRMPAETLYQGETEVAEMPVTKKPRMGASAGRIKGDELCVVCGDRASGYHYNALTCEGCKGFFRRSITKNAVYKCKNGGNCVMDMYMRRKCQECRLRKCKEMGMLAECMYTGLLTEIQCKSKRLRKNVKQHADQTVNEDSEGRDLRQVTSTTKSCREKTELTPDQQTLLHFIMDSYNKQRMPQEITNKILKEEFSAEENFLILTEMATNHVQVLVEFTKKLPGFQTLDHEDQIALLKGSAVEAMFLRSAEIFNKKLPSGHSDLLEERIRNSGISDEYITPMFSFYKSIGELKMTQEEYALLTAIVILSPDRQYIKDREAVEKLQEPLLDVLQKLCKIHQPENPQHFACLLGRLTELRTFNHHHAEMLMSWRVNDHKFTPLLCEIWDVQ
Peroxisome proliferator-activated receptor gamma (Homo sapiens), sequence (P37231 whole entry, looked up): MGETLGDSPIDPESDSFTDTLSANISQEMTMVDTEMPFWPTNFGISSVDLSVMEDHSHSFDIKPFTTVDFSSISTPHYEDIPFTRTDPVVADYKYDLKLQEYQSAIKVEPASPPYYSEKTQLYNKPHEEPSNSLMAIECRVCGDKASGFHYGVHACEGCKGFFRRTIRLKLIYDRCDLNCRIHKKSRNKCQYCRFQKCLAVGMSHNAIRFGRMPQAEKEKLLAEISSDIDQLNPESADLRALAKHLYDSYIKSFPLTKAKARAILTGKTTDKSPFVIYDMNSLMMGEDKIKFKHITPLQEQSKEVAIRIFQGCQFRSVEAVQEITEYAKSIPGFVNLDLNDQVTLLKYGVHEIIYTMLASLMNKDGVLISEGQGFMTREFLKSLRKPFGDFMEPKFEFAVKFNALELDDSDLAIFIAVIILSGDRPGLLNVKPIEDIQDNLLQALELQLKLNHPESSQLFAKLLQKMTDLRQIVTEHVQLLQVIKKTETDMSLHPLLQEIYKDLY
Peroxisome proliferator-activated receptor delta (Homo sapiens), sequence (Q03181 whole entry, looked up): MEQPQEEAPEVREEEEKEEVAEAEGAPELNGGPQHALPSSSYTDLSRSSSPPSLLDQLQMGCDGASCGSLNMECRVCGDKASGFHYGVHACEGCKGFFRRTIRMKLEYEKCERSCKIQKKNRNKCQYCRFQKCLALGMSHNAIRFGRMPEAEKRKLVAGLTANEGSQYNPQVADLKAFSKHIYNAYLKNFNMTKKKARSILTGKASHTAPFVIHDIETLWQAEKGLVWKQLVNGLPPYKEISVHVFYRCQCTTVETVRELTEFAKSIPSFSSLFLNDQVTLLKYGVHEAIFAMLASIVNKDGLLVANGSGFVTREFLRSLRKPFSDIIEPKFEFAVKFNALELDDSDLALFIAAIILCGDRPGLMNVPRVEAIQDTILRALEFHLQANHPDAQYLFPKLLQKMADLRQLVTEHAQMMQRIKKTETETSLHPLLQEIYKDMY

CCN(CCO)c1cccc(C)c1
not listed: [19] | [20]
inactive: all other assays above

F[Si-2](F)(F)(F)(F)F
not listed: [15]
inactive: all other assays above

CC(C)CCO
not listed: [15] | [17]
inactive: all other assays above

Cc1c(C(C)C)c(=O)n(-c2ccccc2)n1C
not listed: [12] | [13] | [14] | [15] | [17]
inactive: all other assays above

CNC(=O)NC
not listed: [13]
inactive: all other assays above

C[N+](C)(C)CC(O)CCl (centres undefined)
not listed: [14] | [15] | [17]
inactive: all other assays above

CCCCCCCCCCCCCCCCI
not listed: [11]
inactive: all other assays above

CCOC(=O)OCC/C(SC(=O)OCC)=C(\C)N(C=O)Cc1cnc(C)nc1N
not listed: [12] | [13] | [14] | [15] | [16] | [17]
inactive: all other assays above

Cc1nc2ccccc2c(=O)o1
not listed: [14] | [15] | [16] | [17] | [19] | [20]
inactive: all other assays above

CCCC(C)CC (centres undefined)
not listed: [15] | [17]
inactive: all other assays above

CCCCCCCCC(=O)OCC
not listed: [15] | [17]
inactive: all other assays above

CCCCCCCCCCCCOC(C)=O
not listed: [15] | [17] | [19]
inactive: all other assays above

O=C(O)c1ccccc1C(=O)OCc1ccccc1
not listed: [18] | [19] | [20]
inactive: all other assays above

CCCCCCCCCCCCCC(=O)OC
not listed: [15] | [16] | [17] | [20]
inactive: all other assays above

C=C[Si](C)(C)O[Si](C)(C)C=C
not listed: [12] | [14] | [15] | [17]
inactive: all other assays above

Nc1cc(C(=O)O)ccc1Cl
inactive: all assays above

O=C(Oc1ccccc1C(=O)O)c1ccccc1O
inactive: all assays above

CCC(C)N (centres undefined)
not listed: [15] | [18]
inactive: all other assays above

CCN1CN(CC)CN(CC)C1
not listed: [11] | [19] | [20]
inactive: all other assays above

CCOc1ccc(NC(=O)OC(C)C)cc1OCC
not listed: [12] | [14]
inactive: all other assays above

O=C(Nc1cccc(C2=NCCN2)c1)Nc1cccc(C2=NCCN2)c1
not listed: [11] | [15] | [17] | [19] | [20]
inactive: all other assays above

Cc1nc([N+](=O)[O-])cn1-c1ccc([N+](=O)[O-])cc1
inactive: all assays above

CC(=O)OCC(=O)[C@@]1(O)[C@H](OC(C)=O)C[C@H]2[C@@H]3CCC4=CC(=O)C=C[C@]4(C)[C@@]3(F)[C@@H](O)C[C@@]21C
not listed: [14] | [16]
inactive: all other assays above

C=C(C)C(=O)OCCCCCCOC(=O)C(=C)C
not listed: [12] | [14] | [15] | [16] | [17]
inactive: all other assays above

CCCCC[Si](OCC)(OCC)OCC
not listed: [15] | [16] | [17] | [19] | [20]
inactive: all other assays above

C=CC(C)(O)CC/C=C(\C)CC (centres undefined)
not listed: [14] | [15] | [16] | [17]
inactive: all other assays above

CCCCCC1Nc2cc(C(F)(F)F)c(S(N)(=O)=O)cc2S(=O)(=O)N1 (centres undefined)
not listed: [14] | [15] | [17]
inactive: all other assays above

CN(C)CCOCCN(C)CCO
not listed: [15] | [16] | [17]
inactive: all other assays above

CC(=O)Nc1ccc(C)cc1
not listed: [14] | [15] | [17]
inactive: all other assays above

CCCCCCCCCCCCC1CO1 (centres undefined)
not listed: [19] | [20]
inactive: all other assays above

O=C(O)CCNC(=O)c1ccccc1
not listed: [15] | [17] | [19] | [20]
inactive: all other assays above

C1=C\CC/C=C\CC/1
not listed: [14] | [15] | [17]
inactive: all other assays above
